Hits are enriched below; roughly 7.9% of the tested compounds scored in any of these assays.
FMDV inh: High Throughput Screening for Foot and Mouth Disease Virus Antivirals | actives 1.2% (n = 410,000) | FMDV antiviral cell-based qHTS | AID 1159524, 2015 | Potency, µM (doses to about 57.9 µM), for the others: at the top dose activity change, negative = inhibition, hits mostly inhibitors; calls by dose curve; tested in HEK293T cells; note: read-out not given here; potency is the fitted concentration of half-maximal effect; nearly all actives have a fitted effect of over 45% in size
HCMV inh: qHTS Assay for inhibitors of the human cytomegalovirus (HCMV); activity change, negative = inhibition, % at 57.5 µM; HFF cells, HCMV-luciferase reporter, 72 h; hits give low values; actives 4.5% (n = 410,000); in the data active = activity change below about -60%; inconclusive = no clear call, values can overlap the other calls; inactive = above about -39%
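Steps: HFFs plated, 16 h 37C; compounds added; HCMV-luciferase added to MOI 1 PFU/cell; 72 h 37C; OneGlo reagent, 5 min room temperature; luminescence read, normalized to controls.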
HCV inhibitor: qHTS Assay for Inhibitors of Hepatitis C Virus (HCV); Huh7.5.1 HCVcc-Cre infection, luciferase reporter, 44 h; AID 651820, 2012; actives 3.4% (n = 340,000); Potency, µM (top dose mostly 41.8 µM), for inactives: at the top dose activity change, negative = inhibition, usual class: inhibitors; active = well fitted inhibition curve with a large enough effect; inconclusive = small, poorly fitted or top-dose-only effect, or another doubt; inactive = no such curve, though single readings can be large or run the other way; note: potency is the fitted concentration of half-maximal effect
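A cell-based infection assay in which seeded cells (1,000 per well) receive test compound after 4 h, are inoculated with HCVcc-Cre at approximately 0.5 moi, and are incubated 44 h before luminescence detection.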
Marburg entry inh: qHTS for inhibitors of binding or entry into cells for Marburg Virus; Marburg virus pseudotyped entry inhibition, cell reporter; Potency, µM (titrated, usually from 37.8 µM), inactives show at the highest dose activity change, negative = inhibition, usual class: inhibitors; actives 1.8% (n = 300,000); calls by dose curve; tested in HEK293 cells; note: potency is the fitted concentration of half-maximal effect
LASV entry inh: qHTS for Inhibitors of binding or entry into cells for Lassa Virus; actives 1.2% (n = 300,000); Potency, µM (highest dose often 37.9 µM), without a hit: top-dose activity change, negative = inhibition, usual class: inhibitors; Lassa virus pseudotype entry inhibition, cell reporter; calls by dose curve; tested in HEK293 cells; note: potency is the fitted concentration of half-maximal effect; nearly all actives have a fitted effect of over 50% in size
Numbers without * were called inactive; ? = inconclusive; · = no result shown; ! = a repeat was not active; [ ] = remark or other dose. % is set by controls: 0 for no effect and ±100 for the full control effect.

SMILES	FMDV inh	HCMV inh	HCV inhibitor	Marburg entry inh	LASV entry inh
Nc1nc(N)c2cc([N+](=O)[O-])ccc2n1	-11.7%	-13.8	?	-1.8%	4.0%
COc1ccc(NS(=O)(=O)c2ccc3[nH]c4c(c3c2)CCCCC4)cc1	-1.4%	-8.5	·	·	-2.8%[46.1 µM]
COc1ccccc1-c1noc(-c2ccc(N3CCOCC3)c([N+](=O)[O-])c2)n1	27.5%	59.3	·	-18.8%[46.1 µM]	-26.6%[46.1 µM]
N=C(CC1CC(=O)NC(=O)C1)C1=C(O)CCCC1=O	-9.0%	-16.5	10.5%	3.0%	-6.0%
Cc1cc(C)cc(N2C(=O)CSC23C(=O)N(CC(=O)NC2CCCCC2)c2ccccc23)c1 (centres undefined)	0.0%	-6.0	·	·	?
CC(=NNC(=S)Nc1cccc(C)c1)c1ccccn1	39.1%	-98.3*	10µM*	?	?
O=C(NCc1ccccn1)[C@H]1[C@H](CO)[C@H]2Cn3c(cccc3=O)[C@@H]1N2CC1CCCCC1	·	-0.8	·	·	·
O=C1C(C(=O)N(c2ccccc2)C2CCCCC2)C=NC2SCCN12 (centres undefined)	·	·	·	16.2%	·
COc1ccccc1NS(=O)(=O)c1ccc(C(=O)N2CCN(c3ccccn3)CC2)cc1	?	12.0	11.2µM*	?	-18.4%
Nc1ncnc2c1ncn2[C@@H]1O[C@H](C(=O)N(CCC2=CCCCC2)CC2CC2)[C@@H](O)[C@H]1O	0.0%	-6.4	·	·	·
CN(C(=O)c1ccc(-c2ccccc2)cc1)C1CCCCC1	24.2%	-3.7	-19.8%	?	?
Cc1cccc(-n2c(C)nc3ccccc3c2=O)c1C	-24.6%	-76.4*	9.0%	4.2%[46.1 µM]	-0.5%
COC(=O)C1=C(c2ccc(F)cc2OCc2ccccc2)C[C@@H]2CC[C@H]1N2C(=O)NC1Cc2ccccc2C1	-18.3%	-8.2	11.2µM*	·	·
CCCCNc1c(-c2ccc(SC3CCCCC3)c(OC)c2)nc2ccc(C)cn12	28.2µM*!	-70.5*!	?	·	·
O=C(CNS(=O)(=O)Cc1ccccc1)NNc1ccccc1	2.3%	3.9	·	·	·
O=c1[nH]c(/C=C/c2ccc(Br)cc2)nc2ccccc12	46.5%	15.8	5.5%	·	·
CCc1ccc(S(=O)(=O)NCc2ccc3c(c2)CCN3C(=O)c2ccc(C)cc2)cc1	?	52.4	·	·	?
COc1cccc(CN2CCN3C(C(=O)Nc4ccccc4)=COC3=NC2=O)c1	·	-61.7*	·	·	·
O=c1c2ccccc2nc(/C=C/c2ccccc2)n1-c1ccccc1F	-16.4%	5.3	·	·	-5.5%[46.1 µM]
COc1ccc2oc(=N)c(C(=O)Nc3ccc(F)cc3)cc2c1	21.5%	-61.7*	7.8%	?	5.1%[46.1 µM]
O=C(Cn1cc(S(=O)(=O)Cc2ccc(F)cc2)c2ccccc21)NCCc1ccccc1	-3.5%	?	·	·	21.9%[46.1 µM]
COc1ccc(NC(=O)c2ccco2)cc1NC(=O)c1cccc(C)c1OC	-14.6%	?	·	?	?
COc1ccc(NC(=S)Nc2ccc(N(C)C(C)=O)cc2)cc1	-2.8%	-98.3*	18.0%	0.9%[14.2 µM]	4.2%
COC(=O)N[C@@H](C=Cc1ccco1)[C@]1(C(=O)OC)CCCC1=O	·	·	·	3.0%[14.2 µM]	·
CCCCCCCCCCCCC[N+](C)(C)Cc1ccccc1	28.2µM*	·	·	·	·
SMILES	FMDV inh	HCMV inh	HCV inhibitor	Marburg entry inh	LASV entry inh
COc1ccc2c(c1O)-c1c(OC)c(OC)cc3c1[C@H](C2)N(C)CC3	0.0%	-62.6*	9.6%	·	·
Cc1nc([N+](=O)[O-])c(Br)n1Cc1ccc(Cl)c(Cl)c1	17.8µM*	51.9	?	·	·
CCOC(=O)[C@@H](C)c1nc2ccccc2[nH]c1=O	·	·	·	7.5%	·
CCCCc1c(C)nc(Nc2ccc(OC)cc2)[nH]c1=O	-4.3%	-33.9	8.7%	?	6.6%
O=C1NC[C@@H](CCCCN2CCN(CCc3ccc(O)cc3)C(=O)C2=O)N(CCc2ccc(O)cc2)C1=O	-26.8%	17.8	·	·	·
COc1ccc(C(CNC(=O)c2cccc(S(=O)(=O)Nc3ccccc3OC)c2)N2CCCCC2)cc1 (centres undefined)	-18.7%	-99.2*	?	?	?
Cc1cccnc1CCNC(=O)c1ccc(OC2CCN(Cc3ccccn3)CC2)cc1	?	-36.0	-15.8%	?	-24.7%
CN(C(=O)Cn1cc([N+](=O)[O-])ccc1=O)C1CCCCC1	-18.2%	0.2	-13.5%	1.26µM*	8.9%
O=C(O)C1CCCCN1c1ccccc1[N+](=O)[O-] (centres undefined)	-7.2%	15.2	·	·	·
C=CCn1c(O)c(N=NC(=S)Nc2ccccc2C)c2cc(S(=O)(=O)N3CCOCC3)ccc21	-25.7%	-73.6*	?	?	?
O=C(O)c1cccc(-n2c(/C=C/c3cccc([N+](=O)[O-])c3)nc3ccccc3c2=O)c1	-2.3%	-7.4	2.4%	13.9%[46.1 µM]	-17.1%[46.1 µM]
CN1CCc2cccc3c2[C@H]1Cc1ccc(O)c(O)c1-3	?	-66.3*	?	-26.8%	?
CCc1ccc(C(=O)C(C)OC(=O)C2COc3ccccc3O2)cc1 (centres undefined)	-7.3%	-98.0*	5.2%	10.9%	10.9%
C/C(=N\NC(=O)C1COc2ccccc2O1)c1ccc(C)o1 (centres undefined)	11.0%	7.3	2.9%	14.2%	23.0%
CC1CCC(C(C)C)C(OC(=O)C[n+]2cc(-c3ccc(Cl)cc3)n3c2CCC3)C1 (centres undefined)	0.0%	?	-15.5%	·	·
COc1ccc(NC(=S)N(CCCN2CCOCC2)Cc2cn(C)c3ccccc23)cc1	5.4%	-97.9*	?	?	?
O=Cc1ccc(-c2cccs2)s1	26.0%	12.7	0.0%	?	10µM*
O=C1c2ccccc2NC(c2ccc(-c3ccc(Br)cc3)o2)N1O (centres undefined)	-15.8%	-72.4*	?	?	-6.5%
COc1ccc2c(c1)CC(N1CCN(C)CC1)c1cc(OC)ccc1S2 (centres undefined)	?	-64.3*	?	3.98µM*	?
CCOc1ccc(NC(=S)N(CCCN2CCOCC2)Cc2cn(C)c3ccccc23)cc1	4.0%	-92.5*	10µM*	?	-13.3%
Cc1ccc(-c2cc(C(=O)N/N=C/c3c(C)nn(-c4ccccc4)c3C)n[nH]2)s1	?	-91.9*	8.91µM*	?	8.2µM*
CC(=O)N1CCN(Cc2nc3cc(NC(=O)c4ccccc4Cl)ccc3n2C)CC1	-18.7%	-20.9	-19.8%	13.9%[46.1 µM]	·
Cc1ccc(N=Nc2c(O)n(CN3CCOCC3)c3ccccc23)cc1	45.2%	·	-12.4%	?	-3.6%

Assay outcomes as filed in PubChem.
